Source: PubChem BioAssay AID651965 (National Center for Advancing Translational Sciences (NCATS), 2013)
Hit rate of the full screen: of about 340,000 compounds, about 6,400 (1.9%) were called active. Another 4% or so got no clear call; they are omitted. This excerpt belongs to a sample that is enriched for actives. Values without a mark were called inactive. Calls follow the shape of the dose curve; as a rule, active = well fitted falling curve with a large enough effect; inconclusive = small, poorly fitted or top-dose-only effect; inactive = no such curve, though single readings can be large or run the other way.

target: ATP-dependent Clp protease proteolytic subunit (Bacillus subtilis (strain 168)) (UniProt P80244); assay: qHTS Assay for Activators of ClpP; also: the source files actives as falling curves though it sought activators and does not explain the sign; nearly all actives have a fitted effect of over 65% in size; settings: purified B. subtilis ClpP, FRET peptide cleavage, 20 min; series mostly up to 57.5 µM; activity change, negative = active: at the top concentration
Sequence (P80244 whole entry, looked up): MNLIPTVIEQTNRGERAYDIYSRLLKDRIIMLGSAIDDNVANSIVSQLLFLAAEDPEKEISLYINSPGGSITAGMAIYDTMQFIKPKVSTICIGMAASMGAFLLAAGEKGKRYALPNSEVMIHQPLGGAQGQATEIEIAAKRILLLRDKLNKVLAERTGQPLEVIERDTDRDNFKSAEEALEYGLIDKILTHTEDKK
Summary of the method: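 ClpP 10 microg/mL final, pH 8 Tris/KCl buffer with BSA, glycerol, Tween-20; compound pinned in; FRET-FV substrate; RT 20 min; Ex320/Em430; ΔFRET vs ADEP 5.8 microM, DMSO, no enzyme.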
Potency is read from the fitted curve at half-maximal effect.

Row | Structure (SMILES) | activity change, negative = active | Potency
1 | CCCc1nc2sc3c(c2c(=O)n1NC(=O)CCCl)CCCC3 | 1.41% | –
2 | COc1cccc(CNC(=O)CSc2c3c(nc4cc(Cl)ccc24)CCCC3)c1 | -1.55% | –
3 | COc1cccc(N(CC(=O)Nc2cccc(F)c2)S(C)(=O)=O)c1 | -0.426% | –
4 | CC1=C(C(=O)Nc2cccc(C(=O)NCC(C)c3ccccc3)c2)SCCO1 (stereo not given) | 0.0606% | –
5 | COc1ccc(CNC(=O)c2cc3cccc(OC)c3oc2=O)cc1 | 0.159% | –
6 | c1ccc(-c2c[nH]c(-c3ccccc3)c2)cc1 | – | 20 µM (active)
7 | Cc1ccc(C2=C/C(=C\c3cccnc3)C(=O)O2)cc1 | -1.52% | –
8 | NC(=O)c1ccc(NC(=O)COC(=O)c2c3c(nc4ccccc24)/C(=C\c2ccc4c(c2)OCO4)CCC3)cc1 | 1.3% | –
9 | COc1ccc(CCNc2cc(C)nc3c(-c4ccc(Cl)cc4)c(C)nn23)cc1OC | – | 28.2 µM (active)
10 | COc1cccc2c(C)c(C(=O)O)[nH]c12 | – | 25.1 µM (active)
11 | COc1ccc(CCNC(=O)Cc2ccc(C)cc2)cc1OC | -6.51% | –
12 | O=C1c2cccc3cccc(c23)N1CN1CCN(c2ccccn2)CC1 | 10.9% | –
13 | O=C(C=CC(=O)Nc1ccc(F)cc1F)Nc1ccc(F)cc1F | 0.87% | –
14 | O=C(Nc1cccc(C(=O)O)c1)/C(=C\c1ccccc1)NC(=O)c1ccc(Br)o1 | -1.89% | –
15 | O=[N+]([O-])c1ccc(CN2CC(N3CC=CC3)CS2(=O)=O)cc1 (stereo not given) | 1.65% | –
16 | O=C(NC1CC1)c1cccc(Br)c1 | 0.467% | –
17 | CCc1nc2ccc(C(=O)N(C)Cc3ccco3)cn2c1N(C)C(=O)Cc1ccccc1 | -2.03% | –
18 | C[C@@H]1CN([C@@H](C)CO)C(=O)CCCn2nncc2CO[C@H]1CN(C)C(=O)Nc1ccc(C(F)(F)F)cc1 | -2.86% | –
19 | Cc1cccc(C(=O)Nc2ccccc2-c2nnn(CC(=O)Nc3ccc4c(c3)OCCO4)n2)c1 | 3.15% | –
20 | Cc1c(-c2cccc(NC(=O)C(C)(C)C)c2)nc2ncccn12 | 4.79% | –
21 | COc1ccc([C@H]2CC(=O)C[C@@H](CCn3cc(CC4CCCC4)nn3)O2)cc1 | 0.945% | –
22 | CCC(O)CNc1nc(-n2nc(C)cc2C)nc2sc3c(c12)CC(C)(C)OC3 (stereo not given) | -5.09% | –
23 | COc1cccc(/C=N/NC(=O)CNC(=O)c2ccc(S(=O)(=O)N3CCOCC3)cc2)c1OC | – | 31.6 µM (active)
24 | CN(C)CCCn1c(N)c(C#N)c2nc(C#N)c(C#N)nc21 | -15.7% | –
25 | O=C(N/N=C\C1CC=CCC1)c1ccc(Br)o1 (stereo not given) | -1.65% | –

Row | Structure (SMILES) | activity change, negative = active | Potency
26 | C=C1C=C(C(F)F)n2ncc(C(=O)NCCc3ccccc3OC)c2N1 | -9.27% | –
27 | O=C(C[n+]1ccncc1)c1ccc2c(c1)CCCC2 | 0.453% | –
28 | CCCNC(=O)C1(C)CCN1C(=O)C1(c2ccccc2)CC1 (stereo not given) | 0.909% | –
29 | COc1ccc(NC(=O)CSc2nc3ccccc3[nH]2)cc1 | -0.614% | –
30 | CN(C)CCCOc1ccc(-c2ccc3nccn3c2)cn1 | -24.3% | –
31 | COc1ccc(CCNC(=O)COc2cc(C)cc3oc(=O)c(C)c(C)c23)cc1OC | -6.73% | –
32 | COc1ccc(CCNC(=O)CSc2nc(-c3ccc(OC)c(OC)c3)ccc2C#N)cc1 | – | 17.8 µM (active)
33 | CCC1(CC)Cc2ccccc2-c2nc(CCl)[nH]c(=O)c21 | -8.14% | –
34 | CCc1cc(C(=O)N(CC)CC(=O)Nc2c(F)cccc2F)sc1C | -1.44% | –
35 | CCOC(=O)N1CCC(NC(=O)C(C)n2c3ccccc3c3cnn(C)c(=O)c32)CC1 (stereo not given) | – | 28.2 µM (active)
36 | O=C(NC1CCCCCC1)C1CCN(C(=O)c2ccc(Cl)cc2)CC1 | 0.752% | –
37 | O=C1C[C@H]2C=CCc3cccc(c32)CN1Cc1ccccc1 | -2.81% | –
38 | CCCNC(=O)C1(C)CCCN(C(=O)c2oc3ccccc3c2C)C1 (stereo not given) | -8.56% | –
39 | CCCS(=O)(=O)Nc1cccc(-c2cn3ccsc3n2)c1 | -4.02% | –
40 | ClC/C=C/C[n+]1ccccc1Cl | -7.68% | –
41 | COc1ccc(Cn2cccc(NC(=O)Nc3ccc(C#N)cc3)c2=O)cc1 | – | 12.6 µM (active)
42 | CCN(CCCNC(=O)c1cc2cc3cc(OC)ccc3nc2s1)c1ccccc1 | -0.725% | –
43 | O=C(NCc1ccc(Cl)cc1)c1cc2c(nc3sccn32)s1 | – | 31.6 µM (active)
44 | O=C(c1cccs1)N1C[C@H](n2cc(C3CC3)nn2)[C@@H](O)C[C@@H]1c1ccccc1 | 0.507% | –
45 | Cc1nn(-c2ccccc2)c2c1C(c1ccc(F)cc1)C(C#N)=C(N)O2 (stereo not given) | -14.9% | –
46 | COc1ccc(CCCNC(=O)C2Cc3c(-c4cccc(C(N)=O)c4)ccnc3O2)cc1 (stereo not given) | -4.14% | –
47 | CC(C)Cc1ccc(-c2cc3nc(NCc4cccc(Cl)c4)ccn3n2)cc1 | 5.03% | –
48 | COc1cccc(NC(=S)N(Cc2ccc(C)cc2)Cc2ccccn2)c1 | – | 28.2 µM (active)
49 | Cc1cccc(-c2nnc(SC(C)C(=O)Nc3ccccc3)n2C)c1 (stereo not given) | -2.03% | –
50 | O=C(Oc1cccnc1)c1cc2ccccc2oc1=O | – | 28.2 µM (active)
